# Assay results published in PMC7862700, “An all-to-all approach to the identification of sequence-specific readers for epigenetic DNA modifications on cytosine”.
# Key:
# Assay in all cases: DAPPL (digital affinity profiling via proximity ligation, sequencing); 10 mM Tris-HCl pH 7.5, 50 mM NaCl, 1 mM DTT, 4% glycerol, room temperature, 30 min; GST-TFs on glutathione beads, 16-mer random dsDNA library, 0.1% formaldehyde crosslink after washing; high values mean tight binding
# [1] = biological target: T1, FLI1 (Homo sapiens, UniProt Q01543 1-452); settings: protein: recombinant; tags: N-terminal GST; dsDNA, one strand shown
# T1 sequence: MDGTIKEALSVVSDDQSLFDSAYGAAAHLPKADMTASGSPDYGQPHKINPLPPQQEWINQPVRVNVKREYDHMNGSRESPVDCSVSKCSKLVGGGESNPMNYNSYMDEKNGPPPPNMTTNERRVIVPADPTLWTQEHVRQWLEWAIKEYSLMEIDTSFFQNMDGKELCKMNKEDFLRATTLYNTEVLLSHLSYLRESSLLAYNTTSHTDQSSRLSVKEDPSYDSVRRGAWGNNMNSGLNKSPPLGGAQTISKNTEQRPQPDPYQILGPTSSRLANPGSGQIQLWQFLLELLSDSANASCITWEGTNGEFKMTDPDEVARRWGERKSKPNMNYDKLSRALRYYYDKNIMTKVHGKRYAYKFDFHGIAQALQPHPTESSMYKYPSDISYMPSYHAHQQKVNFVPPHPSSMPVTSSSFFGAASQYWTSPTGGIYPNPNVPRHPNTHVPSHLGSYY
# Outline: (§1)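 Binding signal is defined as a hexamer's read frequency for one factor over its frequency for the tag-only sample. To obtain reads, GST-fused human transcription factors were expressed in yeast, captured on glutathione beads, barcoded with DNA and pooled with that sample. Pools met 200 nmole of a 16-mer random double-stranded DNA library in Tris/NaCl/DTT/glycerol buffer for 30 min at room temperature before washing, 0.1% formaldehyde crosslinking, proximity ligation (BsaI/T4 ligase, 1 h, 37 °C), PCR and Illumina NextSeq500 sequencing.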
# [2] = biological target: T2, ELK1 (Homo sapiens, UniProt P19419 1-428); settings: protein: recombinant; tags: N-terminal GST; dsDNA, one strand shown
# T2 sequence: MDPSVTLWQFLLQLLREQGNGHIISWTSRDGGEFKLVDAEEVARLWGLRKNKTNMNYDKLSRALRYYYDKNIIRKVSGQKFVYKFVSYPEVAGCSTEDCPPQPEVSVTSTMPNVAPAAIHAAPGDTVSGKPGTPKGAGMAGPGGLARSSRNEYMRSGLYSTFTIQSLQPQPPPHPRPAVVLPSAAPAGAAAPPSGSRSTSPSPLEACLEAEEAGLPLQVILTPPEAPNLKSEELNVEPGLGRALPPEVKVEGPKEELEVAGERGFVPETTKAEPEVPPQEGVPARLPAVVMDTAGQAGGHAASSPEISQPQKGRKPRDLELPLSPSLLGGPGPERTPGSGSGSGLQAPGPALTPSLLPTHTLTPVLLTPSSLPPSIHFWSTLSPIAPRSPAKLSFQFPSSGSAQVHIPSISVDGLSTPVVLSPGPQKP
# Outline: as §1
# [3] = biological target: T3, GABPA (Homo sapiens, UniProt Q06546 1-454); settings: protein: recombinant; tags: N-terminal GST; dsDNA, one strand shown
# T3 sequence: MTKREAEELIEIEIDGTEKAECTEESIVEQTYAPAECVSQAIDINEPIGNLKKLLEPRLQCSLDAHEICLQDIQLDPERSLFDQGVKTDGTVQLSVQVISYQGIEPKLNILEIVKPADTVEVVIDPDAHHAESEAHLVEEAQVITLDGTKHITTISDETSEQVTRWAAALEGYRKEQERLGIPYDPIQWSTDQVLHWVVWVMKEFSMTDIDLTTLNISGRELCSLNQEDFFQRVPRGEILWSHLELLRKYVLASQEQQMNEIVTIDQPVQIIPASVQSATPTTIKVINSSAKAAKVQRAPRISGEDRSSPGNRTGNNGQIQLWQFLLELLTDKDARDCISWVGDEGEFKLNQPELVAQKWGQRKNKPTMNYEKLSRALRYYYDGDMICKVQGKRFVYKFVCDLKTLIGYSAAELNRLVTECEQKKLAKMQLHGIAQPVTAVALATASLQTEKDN
# Outline: as §1
# [4] = biological target: T4, ERG (Homo sapiens, UniProt P11308 1-479); settings: protein: recombinant; tags: N-terminal GST; dsDNA, one strand shown
# T4 sequence: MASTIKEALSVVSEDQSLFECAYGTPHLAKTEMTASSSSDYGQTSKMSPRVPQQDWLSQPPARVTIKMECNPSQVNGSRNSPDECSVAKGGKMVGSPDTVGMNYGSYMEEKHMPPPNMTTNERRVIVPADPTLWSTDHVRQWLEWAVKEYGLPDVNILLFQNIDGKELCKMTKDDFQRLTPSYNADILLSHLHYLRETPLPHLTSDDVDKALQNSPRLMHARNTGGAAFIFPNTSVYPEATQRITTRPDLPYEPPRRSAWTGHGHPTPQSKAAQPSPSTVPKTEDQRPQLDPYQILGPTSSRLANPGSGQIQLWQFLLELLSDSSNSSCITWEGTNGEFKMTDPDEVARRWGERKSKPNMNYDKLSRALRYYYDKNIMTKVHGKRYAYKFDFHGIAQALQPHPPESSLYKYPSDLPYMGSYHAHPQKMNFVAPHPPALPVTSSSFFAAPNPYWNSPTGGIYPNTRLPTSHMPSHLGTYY
# Outline: as §1
# [5] = biological target: ELF1 (Homo sapiens, UniProt P32519 1-619); settings: protein: recombinant; tags: N-terminal GST; dsDNA, one strand shown
# Sequence of ELF1 (P32519 whole entry): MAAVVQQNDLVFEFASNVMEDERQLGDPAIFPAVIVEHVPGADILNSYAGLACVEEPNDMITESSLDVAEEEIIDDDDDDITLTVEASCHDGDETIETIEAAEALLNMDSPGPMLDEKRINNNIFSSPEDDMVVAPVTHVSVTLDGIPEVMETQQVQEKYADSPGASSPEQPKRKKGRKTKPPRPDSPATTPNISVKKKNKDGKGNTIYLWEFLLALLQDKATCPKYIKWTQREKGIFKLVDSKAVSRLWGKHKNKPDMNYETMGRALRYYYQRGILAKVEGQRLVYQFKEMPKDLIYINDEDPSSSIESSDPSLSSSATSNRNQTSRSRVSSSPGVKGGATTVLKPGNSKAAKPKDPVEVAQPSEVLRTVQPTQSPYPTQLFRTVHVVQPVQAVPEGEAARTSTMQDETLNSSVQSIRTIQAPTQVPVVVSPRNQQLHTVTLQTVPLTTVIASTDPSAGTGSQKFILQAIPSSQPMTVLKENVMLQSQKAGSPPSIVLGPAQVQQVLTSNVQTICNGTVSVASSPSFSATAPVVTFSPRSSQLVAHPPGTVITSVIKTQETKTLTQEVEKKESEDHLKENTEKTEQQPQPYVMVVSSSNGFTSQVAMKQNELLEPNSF
# Outline: as §1
# [6] = biological target: T5, EHF (Homo sapiens, UniProt Q9NZC4 1-300); settings: protein: recombinant; tags: N-terminal GST; dsDNA, one strand shown
# T5 sequence: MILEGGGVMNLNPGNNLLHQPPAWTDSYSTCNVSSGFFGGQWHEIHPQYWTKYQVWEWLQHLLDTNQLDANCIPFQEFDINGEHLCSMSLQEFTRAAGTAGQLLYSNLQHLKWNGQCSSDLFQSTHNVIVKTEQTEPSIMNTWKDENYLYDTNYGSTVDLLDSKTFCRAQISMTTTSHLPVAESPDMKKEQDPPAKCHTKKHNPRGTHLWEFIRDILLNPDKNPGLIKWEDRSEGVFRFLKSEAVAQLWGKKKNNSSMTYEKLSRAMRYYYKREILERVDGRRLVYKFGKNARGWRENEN
# Outline: as §1
# [7] = biological target: SPI1 (Homo sapiens, UniProt P17947 1-270); settings: protein: recombinant; tags: N-terminal GST; dsDNA, one strand shown
# Outline: as §1
# [8] = biological target: SPIB (Homo sapiens, UniProt Q01892 1-262); settings: protein: recombinant; tags: N-terminal GST; dsDNA, one strand shown
# Sequence of SPIB (Q01892 whole entry): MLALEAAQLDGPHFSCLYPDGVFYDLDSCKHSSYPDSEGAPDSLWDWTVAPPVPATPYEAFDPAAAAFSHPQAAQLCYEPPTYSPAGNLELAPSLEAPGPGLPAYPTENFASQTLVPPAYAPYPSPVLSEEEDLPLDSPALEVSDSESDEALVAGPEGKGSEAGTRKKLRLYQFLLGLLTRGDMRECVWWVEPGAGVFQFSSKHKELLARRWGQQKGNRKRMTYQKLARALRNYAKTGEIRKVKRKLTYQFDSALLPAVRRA
# Outline: as §1
# [9] = biological target: T6, ELK3 (Homo sapiens, UniProt P41970 1-407); settings: protein: recombinant; tags: N-terminal GST; dsDNA, one strand shown
# T6 sequence: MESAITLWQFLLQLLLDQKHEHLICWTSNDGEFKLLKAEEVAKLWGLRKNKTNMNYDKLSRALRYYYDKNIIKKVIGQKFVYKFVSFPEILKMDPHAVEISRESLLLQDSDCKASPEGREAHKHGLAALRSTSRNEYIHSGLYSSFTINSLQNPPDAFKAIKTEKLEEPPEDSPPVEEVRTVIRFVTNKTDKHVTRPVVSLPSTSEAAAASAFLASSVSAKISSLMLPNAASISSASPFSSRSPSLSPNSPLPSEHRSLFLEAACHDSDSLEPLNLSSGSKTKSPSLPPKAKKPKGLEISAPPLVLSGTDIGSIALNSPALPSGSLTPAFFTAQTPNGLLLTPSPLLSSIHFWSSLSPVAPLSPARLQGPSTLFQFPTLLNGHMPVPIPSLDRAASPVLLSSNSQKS
# Outline: as §1
# [10] = biological target: T7, FEV (Homo sapiens, UniProt Q99581 1-238); settings: protein: recombinant; tags: N-terminal GST; dsDNA, one strand shown
# T7 sequence: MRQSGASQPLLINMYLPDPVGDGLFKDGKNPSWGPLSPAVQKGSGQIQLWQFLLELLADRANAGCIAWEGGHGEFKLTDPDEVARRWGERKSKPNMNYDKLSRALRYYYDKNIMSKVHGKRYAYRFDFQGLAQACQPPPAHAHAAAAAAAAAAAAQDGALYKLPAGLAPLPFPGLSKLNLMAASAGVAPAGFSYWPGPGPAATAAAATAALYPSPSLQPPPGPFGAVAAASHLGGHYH
# Outline: as §1
# [11] = biological target: ETV5 (Homo sapiens, UniProt P41161 1-510); settings: protein: recombinant; tags: N-terminal GST; dsDNA, one strand shown
# Sequence of ETV5 (P41161 whole entry): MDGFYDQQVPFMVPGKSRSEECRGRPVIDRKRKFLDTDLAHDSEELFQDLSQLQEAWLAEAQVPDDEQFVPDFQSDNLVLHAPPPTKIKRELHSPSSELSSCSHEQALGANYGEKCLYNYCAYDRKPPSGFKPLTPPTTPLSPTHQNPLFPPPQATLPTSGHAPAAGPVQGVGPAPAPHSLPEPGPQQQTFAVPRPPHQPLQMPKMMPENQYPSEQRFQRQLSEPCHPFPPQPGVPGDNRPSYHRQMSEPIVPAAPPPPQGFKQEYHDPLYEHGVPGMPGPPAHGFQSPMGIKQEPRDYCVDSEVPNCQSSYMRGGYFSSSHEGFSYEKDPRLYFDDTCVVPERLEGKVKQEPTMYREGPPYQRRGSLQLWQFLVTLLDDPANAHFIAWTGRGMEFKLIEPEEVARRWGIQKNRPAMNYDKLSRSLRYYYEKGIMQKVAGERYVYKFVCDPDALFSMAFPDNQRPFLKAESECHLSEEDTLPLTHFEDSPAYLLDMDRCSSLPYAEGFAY
# Outline: as §1
# [12] = biological target: HSF1 (Homo sapiens, UniProt Q00613 1-529); settings: protein: recombinant; tags: N-terminal GST; chain copies: 3; dsDNA, one strand shown
# Sequence of HSF1 (Q00613 whole entry): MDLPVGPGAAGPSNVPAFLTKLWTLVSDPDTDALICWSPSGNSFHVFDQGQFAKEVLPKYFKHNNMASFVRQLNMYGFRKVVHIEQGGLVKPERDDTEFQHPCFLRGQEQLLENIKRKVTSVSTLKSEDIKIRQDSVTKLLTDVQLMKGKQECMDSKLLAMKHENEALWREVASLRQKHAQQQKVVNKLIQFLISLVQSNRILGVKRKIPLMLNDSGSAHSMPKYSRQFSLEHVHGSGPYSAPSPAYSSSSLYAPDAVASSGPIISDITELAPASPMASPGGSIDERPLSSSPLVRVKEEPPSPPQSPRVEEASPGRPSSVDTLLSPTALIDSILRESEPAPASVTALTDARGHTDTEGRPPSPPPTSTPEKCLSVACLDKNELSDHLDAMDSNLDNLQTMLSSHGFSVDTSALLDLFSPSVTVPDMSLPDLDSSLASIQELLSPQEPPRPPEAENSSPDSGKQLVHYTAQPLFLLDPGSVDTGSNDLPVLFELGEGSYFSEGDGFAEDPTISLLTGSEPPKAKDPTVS
# Outline: as §1
# [13] = biological target: T8, SPIC (Homo sapiens, UniProt Q8N5J4 1-248); settings: protein: recombinant; tags: N-terminal GST; dsDNA, one strand shown
# T8 sequence: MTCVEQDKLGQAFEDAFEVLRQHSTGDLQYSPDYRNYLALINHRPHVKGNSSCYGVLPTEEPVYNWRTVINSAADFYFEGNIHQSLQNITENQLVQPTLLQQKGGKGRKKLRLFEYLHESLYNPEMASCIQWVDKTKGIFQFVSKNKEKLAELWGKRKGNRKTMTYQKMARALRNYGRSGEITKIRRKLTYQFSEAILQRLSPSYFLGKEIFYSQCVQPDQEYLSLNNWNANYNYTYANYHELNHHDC
# Outline: as §1
# [14] = biological target: ELF4 (Homo sapiens, UniProt Q99607 1-663); settings: protein: recombinant; tags: N-terminal GST; dsDNA, one strand shown
# Sequence of ELF4 (Q99607 whole entry): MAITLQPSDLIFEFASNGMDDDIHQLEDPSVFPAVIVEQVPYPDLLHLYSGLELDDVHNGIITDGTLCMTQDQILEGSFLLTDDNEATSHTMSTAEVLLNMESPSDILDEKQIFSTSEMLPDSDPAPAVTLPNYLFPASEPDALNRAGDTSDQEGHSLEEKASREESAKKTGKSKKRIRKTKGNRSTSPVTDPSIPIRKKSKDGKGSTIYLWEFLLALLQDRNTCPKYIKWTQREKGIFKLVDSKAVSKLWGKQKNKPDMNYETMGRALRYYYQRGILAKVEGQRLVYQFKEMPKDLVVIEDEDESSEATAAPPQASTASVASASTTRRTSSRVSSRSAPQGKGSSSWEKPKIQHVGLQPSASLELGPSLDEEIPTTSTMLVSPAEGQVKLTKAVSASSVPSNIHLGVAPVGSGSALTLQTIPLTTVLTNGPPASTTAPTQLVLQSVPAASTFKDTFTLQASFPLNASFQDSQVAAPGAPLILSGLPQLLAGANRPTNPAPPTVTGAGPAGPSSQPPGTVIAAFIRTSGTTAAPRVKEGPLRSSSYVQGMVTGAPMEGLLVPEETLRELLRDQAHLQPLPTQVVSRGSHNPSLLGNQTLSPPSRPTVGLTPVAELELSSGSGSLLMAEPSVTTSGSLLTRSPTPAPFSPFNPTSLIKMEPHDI
# Outline: as §1
# [15] = biological target: T9, ELK4 (Homo sapiens, UniProt P28324-2 1-405); settings: protein: recombinant; tags: N-terminal GST; dsDNA, one strand shown
# T9 sequence: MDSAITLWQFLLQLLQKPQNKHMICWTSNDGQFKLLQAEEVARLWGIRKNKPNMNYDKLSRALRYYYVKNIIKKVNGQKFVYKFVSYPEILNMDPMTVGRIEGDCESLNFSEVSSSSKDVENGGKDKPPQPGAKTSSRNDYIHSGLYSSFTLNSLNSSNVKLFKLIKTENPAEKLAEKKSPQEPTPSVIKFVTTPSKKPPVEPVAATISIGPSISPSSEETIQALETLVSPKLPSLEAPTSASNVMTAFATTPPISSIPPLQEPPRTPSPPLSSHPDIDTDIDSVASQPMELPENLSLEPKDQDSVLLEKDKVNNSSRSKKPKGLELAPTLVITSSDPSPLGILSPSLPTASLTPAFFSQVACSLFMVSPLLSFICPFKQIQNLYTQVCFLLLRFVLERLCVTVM
# Outline: as §1
# [16] = biological target: T10, ETV2 (Homo sapiens, UniProt O00321 1-342); settings: protein: recombinant; tags: N-terminal GST; dsDNA, one strand shown
# T10 sequence: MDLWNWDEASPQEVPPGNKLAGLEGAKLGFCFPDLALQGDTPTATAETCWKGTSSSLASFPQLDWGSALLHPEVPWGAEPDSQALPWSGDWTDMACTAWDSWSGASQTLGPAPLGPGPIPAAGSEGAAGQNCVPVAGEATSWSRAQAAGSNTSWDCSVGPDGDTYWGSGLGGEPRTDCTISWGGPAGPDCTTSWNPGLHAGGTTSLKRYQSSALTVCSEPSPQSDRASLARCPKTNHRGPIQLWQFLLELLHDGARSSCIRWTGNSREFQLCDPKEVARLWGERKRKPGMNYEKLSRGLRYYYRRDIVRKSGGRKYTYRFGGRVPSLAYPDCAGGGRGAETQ
# Outline: as §1
# [17] = biological target: T11, ELF3 (Homo sapiens, UniProt P78545 1-371); settings: protein: recombinant; tags: N-terminal GST; dsDNA, one strand shown
# T11 sequence: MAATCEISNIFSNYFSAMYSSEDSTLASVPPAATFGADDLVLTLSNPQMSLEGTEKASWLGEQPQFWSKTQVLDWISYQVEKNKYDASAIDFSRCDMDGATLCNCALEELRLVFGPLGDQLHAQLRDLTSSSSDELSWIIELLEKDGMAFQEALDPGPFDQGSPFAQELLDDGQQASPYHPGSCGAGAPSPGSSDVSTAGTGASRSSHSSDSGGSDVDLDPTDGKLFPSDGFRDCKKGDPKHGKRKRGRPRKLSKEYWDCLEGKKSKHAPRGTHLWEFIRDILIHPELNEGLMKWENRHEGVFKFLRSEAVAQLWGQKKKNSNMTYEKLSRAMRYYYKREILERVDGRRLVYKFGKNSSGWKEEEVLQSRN
# Outline: as §1
# [18] = biological target: CRX (Homo sapiens, UniProt O43186 1-299); settings: protein: recombinant; tags: N-terminal GST; dsDNA, one strand shown
# Sequence of CRX (O43186 whole entry): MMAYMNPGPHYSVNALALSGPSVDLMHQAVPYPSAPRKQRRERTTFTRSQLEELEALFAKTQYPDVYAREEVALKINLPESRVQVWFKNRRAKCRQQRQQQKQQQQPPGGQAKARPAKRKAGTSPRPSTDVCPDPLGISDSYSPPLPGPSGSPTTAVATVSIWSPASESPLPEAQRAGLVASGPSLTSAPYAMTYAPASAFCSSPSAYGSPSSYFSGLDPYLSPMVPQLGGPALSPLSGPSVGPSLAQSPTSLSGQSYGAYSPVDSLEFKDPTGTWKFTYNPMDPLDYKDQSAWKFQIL
# Outline: as §1
# [19] = biological target: ETV1 (Homo sapiens, UniProt P50549 1-477); settings: protein: recombinant; tags: N-terminal GST; dsDNA, one strand shown
# Sequence of ETV1 (P50549 whole entry): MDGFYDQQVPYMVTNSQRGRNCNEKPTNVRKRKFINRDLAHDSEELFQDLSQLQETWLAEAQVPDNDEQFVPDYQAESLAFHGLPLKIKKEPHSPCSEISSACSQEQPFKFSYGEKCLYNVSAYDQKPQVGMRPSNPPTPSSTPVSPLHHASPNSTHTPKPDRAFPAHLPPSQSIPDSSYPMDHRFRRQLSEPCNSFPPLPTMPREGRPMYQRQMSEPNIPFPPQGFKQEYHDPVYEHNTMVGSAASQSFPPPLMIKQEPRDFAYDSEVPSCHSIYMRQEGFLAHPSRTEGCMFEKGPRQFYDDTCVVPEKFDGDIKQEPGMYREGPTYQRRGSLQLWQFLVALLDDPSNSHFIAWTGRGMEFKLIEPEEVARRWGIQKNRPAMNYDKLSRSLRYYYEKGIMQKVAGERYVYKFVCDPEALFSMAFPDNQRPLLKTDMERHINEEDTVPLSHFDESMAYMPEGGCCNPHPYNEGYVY
# Outline: as §1
sequence,measurement,setting,value
TGCTAG,binding signal,[1],"1.11 fold enrichment (6-mer frequency, TF over GST control)"
same,binding signal,[2],"1.08 fold enrichment (6-mer frequency, TF over GST control)"
same,binding signal,[3],"1.08 fold enrichment (6-mer frequency, TF over GST control)"
same,binding signal,[4],"1.11 fold enrichment (6-mer frequency, TF over GST control)"
same,binding signal,[5],"1.16 fold enrichment (6-mer frequency, TF over GST control)"
same,binding signal,[6],"1.1 fold enrichment (6-mer frequency, TF over GST control)"
same,binding signal,[7],"1.2 fold enrichment (6-mer frequency, TF over GST control)"
same,binding signal,[8],"1.19 fold enrichment (6-mer frequency, TF over GST control)"
same,binding signal,[9],"1.03 fold enrichment (6-mer frequency, TF over GST control)"
same,binding signal,[10],"1.15 fold enrichment (6-mer frequency, TF over GST control)"
same,binding signal,[11],"1.3 fold enrichment (6-mer frequency, TF over GST control)"
same,binding signal,[12],"1.94 fold enrichment (6-mer frequency, TF over GST control)"
same,binding signal,[13],"1.17 fold enrichment (6-mer frequency, TF over GST control)"
same,binding signal,[14],"1.19 fold enrichment (6-mer frequency, TF over GST control)"
same,binding signal,[15],"1.26 fold enrichment (6-mer frequency, TF over GST control)"
same,binding signal,[16],"1.01 fold enrichment (6-mer frequency, TF over GST control)"
same,binding signal,[17],"1.34 fold enrichment (6-mer frequency, TF over GST control)"
same,binding signal,[18],"1.21 fold enrichment (6-mer frequency, TF over GST control)"
same,binding signal,[19],"1.17 fold enrichment (6-mer frequency, TF over GST control)"
